JMJD2A Tudor inh – inhibitors of human JMJD2A Tudor domain. O75164. AlphaScreen JMJD2A-Tudor / H3K4me3 peptide binding. Potency, µM (highest dose often 114 µM), for inactives: at the top dose activity change, negative = inhibition, usual class: inhibitors. 390,000 tested, 4.4% active; also: potency is read from the fitted curve at half-maximal effect; % is scaled to controls: 0 for no effect and ±100 for the full control effect; nearly all actives have a fitted effect of over 50% in size
BAZ2B inh – blocks human BAZ2B | Q9UIF8 | AlphaScreen BAZ2B-H3K14Ac peptide displacement | Potency, µM (titrated, usually from 114 µM), for inactives: at the top dose activity change, negative = inhibition, hits mostly inhibitors | 360,000 tested, 4.4% active | AID 504333; also: potency is read from the fitted curve at half-maximal effect; % is scaled to controls: 0 for no effect and ±100 for the full control effect; nearly all actives have a fitted effect of over 60% in size
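Compounds, titrated to a top concentration of 110 uM, were incubated 30 min at room temperature with preformed BAZ2B/acetyl-K14 H3 peptide complex (50 nM each). Proximity signal was measured by AlphaScreen after 20 min with beads.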
L3MBTL1 block – blocks human L3MBTL1. Potency, µM (doses to about 57.1 µM), without a hit: at the top dose activity, negative = inhibition, most hits filed as inhibitors. 230,000 tested, 0.66% active. AlphaScreen L3MBTL1–H3K9me1 peptide binding; also: potency is read from the fitted curve at half-maximal effect; % is scaled to controls: 0 for no effect and ±100 for the full control effect; nearly all actives have a fitted effect of over 60% in size
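Read-out is AlphaScreen signal from streptavidin donor and nickel chelate acceptor beads (10 ug/mL final each) bridging L3MBTL1 (50 nM) and biotinylated K9-monomethylated H3(1-15) peptide (75 nM), after 30 min compound exposure at room temperature.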
JMJD2E inh – blocks human JMJD2E demethylase activity; JMJD2E catalytic domain, FDH-coupled NADH fluorescence (FDH is formaldehyde dehydrogenase); AID 2147; 230,000 tested, 1.6% active; B2RXH2; Potency, µM (doses to about 57.1 µM), without a hit: at the top dose activity change, negative = inhibition, hits mostly inhibitors; active = well fitted inhibition curve with a large enough effect, not every such curve was filed as active; inconclusive = small, poorly fitted or top-dose-only effect, or another doubt; inactive = no such curve, though single readings can be large or run the other way;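 also: potency is read from the fitted curve at half-maximal effect; 0% = wells with enzyme and -100% = buffer wells without enzyme; nearly all actives have a fitted effect of over 50% in size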
HP1b chromo inh – HP1-beta chromodomain-methylated histone interaction inhibition; P83916; AlphaScreen HP1-beta / biotin-H3K9me3 peptide binding; Potency, µM (highest dose often 114 µM), for the others: top-dose activity change, negative = inhibition, most hits filed as inhibitors; 390,000 tested, 0.56% active; AID 540317; also: potency is read from the fitted curve at half-maximal effect; nearly all actives have a fitted effect of over 70% in size
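AlphaScreen: HP1-beta (50 nM) preformed 30 min with biotin-H3(1-18)K9me3 peptide (50 nM) in PBS pH 7.4, 0.01% Tween-20. Compound added for 30 min at RT, then streptavidin donor/nickel chelate acceptor beads (10 ug/mL) for 30 min.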
PI5P4Ka inh – blocks human PI5P4K alpha kinase activity | AID 652105 | 330,000 tested, 1.2% active | PI5P4Kalpha enzyme, ADP-Glo luminescence, 60 min; hits give low values | P48426 | max response, %; active = max response of -50% or lower; inconclusive = between -30% and -50%; inactive = -30% or higher; also: value at the top dose of about 77 µM; % is scaled to controls: 0 for no effect and ±100 for the full control effect
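Enzyme plus substrate dispensed, test compounds pinned in, then ATP (5 microM final) added. After 60 min at RT, ADP-Glo reagent 1 for 45 min and reagent 2 for 30 min preceded luminescence imaging.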
* hit, by the source's call; u = inconclusive; x = no result given; [ ] = remark or other dose. The list is not random: actives were taken first. Their share in the collection is about 5.7%. Unless noted, calls follow the shape of the dose curve; as a rule, active = well fitted inhibition curve with a large enough effect; inconclusive = small, poorly fitted or top-dose-only effect; inactive = no such curve, though single readings can be large or run the other way.

SMILES	JMJD2A Tudor inh	BAZ2B inh	L3MBTL1 block	JMJD2E inh	HP1b chromo inh	PI5P4Ka inh
O=[N+]([O-])c1ccc(Cl)cc1Sc1nc2ccccc2o1	44.7µM*	14.1µM*	u	0.4%	12.6µM*	x
CCNC(=O)NC1c2ccccc2CSc2ccccc21 (stereo unspecified)	-11.2%	x	x	x	-1.2%	-2.2
CCOC(=O)Cn1c(=O)n(-c2ccccc2OC)c2nc(-c3ccccc3)nc(C(N)=O)c21	-22.7%	-23.0%	x	x	16.5%[57 µM]	x
S=C(NCCc1ccccc1)Nc1ccc(Nc2ccccc2)cc1	17.8µM*	8.91µM*	-29.6%	-6.9%	11.2µM*	-15.9
Cc1ccc(CNC(=O)CN2C(=O)COc3ccc(S(=O)(=O)Nc4ccccc4)cc32)cc1	-21.0%	-24.2%	x	x	2.2%	x
COC(=O)c1ccc(OCC2c3cc(OC)c(OC)cc3CCN2C(=O)c2ccc(F)cc2)cc1 (stereo unspecified)	-33.9%	-28.0%	x	x	33.4%	x
CCOC(=O)C1=C(C)N(CC(C)C)C(=O)/C1=C\c1cccs1	u	11.2µM*	-19.0%	2.6%	u	0.6
Cc1cccc2sc(NNC(=O)c3ccc(S(=O)(=O)N4CCCC(C)C4)cc3)nc12 (stereo unspecified)	11.2µM*	10.5%	u	u	-24.4%	-4.4
O=c1[nH]c2cnn(-c3ccccc3)c2c(=O)n1O	56.2µM*	x	x	x	14.1%	-3.1
Cc1ccccc1-c1nnn(CC(=O)Nc2sc3c(c2C#N)CCC(C(C)(C)C)C3)n1 (stereo unspecified)	-19.4%	-12.5%	x	x	26.3%	x
CCc1ccccc1NC(=O)NC(C)c1ccc2c(c1)OCO2 (stereo unspecified)	-9.2%	2.8%	x	x	41.5%	0.0
Cc1cc(-c2n[nH]c(=S)n2/N=C/c2ccc(C)s2)n[nH]1	7.94µM*	u	-7.4%	-10.7%	0.5%	4.9
COc1ccccc1N1CCN(S(=O)(=O)c2c(C)nc3sc(C)c(C)n3c2=O)CC1	0.7%	-13.2%	x	x	26.0%	x
COCCCNC(=S)Nc1ccc(C)cc1[N+](=O)[O-]	-15.1%	-11.7%	4.0%	8.3%	-18.6%	2.2
Cc1ccccc1-n1cc(-c2ccc(Br)cc2)nc1SCC(N)=O	u	u	-5.8%	4.1%	-9.7%	-1.2
Cc1ccc(C)c(NC(=O)CSc2nnc(-c3cc4occc4n3C)n2-c2ccccc2C)c1	u	u	x	x	0.5%	x
CCOC(=O)c1ccccc1NC(=O)Cn1c(=O)n(CCC(=O)NCc2ccccc2OC)c(=O)c2ccccc21	-10.9%	-9.3%	x	x	14.5%	x
S=C(NCCCc1cnc[nH]1)NCCCN(Cc1ccc(Cl)cc1)c1ccc(Br)cc1	4.47µM*	x	x	x	31.6µM*	x
O=C(O)c1ccc(Nc2nc(-c3ccc([N+](=O)[O-])cc3)nc3ccccc23)cc1	u	50.1µM*	x	x	-7.9%	0.3
CC(C)(C)NC(=S)Nc1ccc(Nc2ccccc2)cc1	31.6µM*	28.2µM*	u	1.1%	-38.8%	x
O=C(O)CN1C(=O)/C(=C\c2cccc(OCc3ccc(Cl)cc3)c2)SC1=S	u	44.7µM*	x	x	-11.0%	1.7
C=CCn1c(SCC(=O)NCc2ccco2)nnc1C1CCCCC1	-6.9%	4.6%	9.4%	x	20.5%	2.5
COc1ccc(C2CC(=O)Oc3c(C(CCN4CCCC(C)C4)c4cc(OC)c(OC)c(OC)c4)c(OC)cc(OC)c32)cc1 (stereo unspecified)	u	x	x	x	17.3%	x
Cc1ccc(CNC(=O)Cn2c(=O)n(Cc3ccccc3)c(=O)c3c2c2cc(C)ccc2n3C)cc1	5.5%	-6.3%	x	x	28.7%	x
CCn1c(-c2cc3c(C(F)(F)F)nn(C)c3s2)n[nH]c1=S	8.91µM*	-3.9%	0.3%	u	-16.8%	x
COc1ccccc1CNC(=O)c1ccc(NC(=O)CC2SC(N3CCCC3)=NC2=O)cc1 (stereo unspecified)	2.3%	x	1.7%	x	26.8%	1.1
Cc1cc(C)cc(OCCSc2nc3ccc(NC(=O)c4cccs4)cc3s2)c1	-19.2%	1.0%	x	x	45.3%	x
Oc1ccccc1N=Nc1ccccc1O	31.6µM*	x	x	31.6µM*	-16.1%	-1.4
S=c1[nH]nc(-c2ccccn2)n1/N=C/c1cccc2ccccc12	5.62µM*	28.2µM*	31.6µM*	u	u	-13.0
COc1ccc(S(=O)(=O)N2CCN(Cc3ccccc3OC)CC2)cc1	x	x	x	x	x	4.2

Compound activity (PubChem)
